About 83,000 compounds went through this panel and 20% of them were active in at least one assay; those are over-represented in the sample as a whole.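 The test compound was applied at a single concentration to cells in 96-well plates for 48 hours, and percent growth was recorded.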 Calls of active or inactive are those of the source.
Test system: SNB-75 CNS
Test: NCI-60 one-dose screen, 48 h (100 = growth as untreated, 0 = no growth, -100 = all killed)
Settings: 10 µM unless noted
Protocol: Growth inhibition of the SNB-75 human tumor cell line is measured as a screen for anti-cancer activity. Cells are grown in 96 well plates and exposed to the test compound for 48 hours. Compounds are tested at a single concentration, which is 10^-5 M for most compounds. The reported endpoint is percent growth (GI% or GIPRCNT), where numbers from 0 - 100% represent growth inhibition, and numbers from -100% - 0 represent cell death. For example, a value of 40 represents 60% growth inhibition. A value of 0 means no net growth occurred over the course of the experiment. A value of -40 indicates 40% of cells at the beginning of the experiment died by the end of the experiment. A value of -100 means all cells are dead at the end of the experiment.
NCI-60 Human Tumor Cell Lines Screen was performed using the standard one-dose NCI protocol, which is described in more detail at https://dtp.cancer.gov/discovery_development/nci-60/default.htm.
Compounds with GIPRCNT values below 10 were considered active. Activity score was based on GIPRCNT using the following formula: […]
Score is 0 for GIPRCNT values of 100 or above, 50 for GIPRCNT values of 0, and 100 for GIPRCNT values of -100.

Row | Compound | growth
1 | COc1ccc(-c2cnc(-c3ccc(Cl)cc3)[nH]2)cc1OC | 72.8% (inactive)
2 | COC1CCC(N2C(=O)CNc3ncc(-c4ccc(C(C)(C)O)nc4)nc32)CC1 (stereo not given) | -22.7% (active)
3 | C=C1C[C@H](O)[C@H](Br)C(C)(C)[C@@]12CCC(C)=C(Cl)C2 | 52.9% (inactive)
4 | CC12O[C@H](C[C@@H](OC(=O)CCC(=O)O)[C@H]1O)n1c3ccccc3c3c4c(c5c6ccccc6n2c5c31)C(=O)NC4=O | -8.7% (active)
5 | Cn1cnc(-c2cc3nccc(Oc4ccc(NC(=S)NC(=O)Cc5ccccc5)cc4F)c3s2)c1 | 78.6% (inactive)
6 | CC[C@@H]1C(=O)N(C)c2cnc(Nc3ccc(C(=O)NC4CCC(N5CCN(CC6CC6)CC5)CC4)cc3OC)nc2N1C(C)C (stereo not given in full) | -8.67% (active)
7 | CN1CCN(c2ccc(OC(F)(F)F)c(Nc3ncc4c(n3)-c3c(c(C(N)=O)nn3CCO)CC4)c2)CC1 | 7.72% (active)
8 | Cc1[nH]c(/C=C2\C(=O)Nc3ccc(F)cc32)c(C)c1C(=O)NC[C@H](O)CN1CCOCC1 | 35.2% (inactive)
9 | CC(N)C(Cc1ccccc1)c1ccc(Cl)cc1 (stereo not given) | 70.4% (inactive)
10 | CCc1nc2cc(/C=C/C(=O)NO)c(F)cc2c(=O)n1CCc1ccccc1 | 29.3% (inactive)
11 | CCCCCCCC(=O)SCC/C=C/[C@@H]1CC(=O)NCc2nc(co2)C2=N[C@@](C)(CS2)C(=O)N[C@@H](C(C)C)C(=O)O1 | 26.1% (inactive)
12 | COc1cc(-c2nc(C(=O)NCC(=O)O)nn2-c2ccc(Cl)cc2)cc(OC)c1OC | 115% (inactive)
13 | O=C(Cn1c(=O)ccn(CCCCCCCCOc2ccc(Br)cc2)c1=O)Nc1ccc(Oc2ccc(Cl)cc2)cc1 | 70.8% (inactive)
14 | O=c1[nH]c(N2CCOCC2)nc2scc(-c3ccccc3)c12 | 84.3% (inactive)
15 | CC(C)=CCc1cc2c(cc1O)C1=C(C(=O)C3=C(C1=O)S(=O)(=O)CCN3)C(C=C(C)C)O2 (stereo not given) | -81.1% (active)
16 | CC(C)CC(=O)Nc1n[nH]c2c1CN(C(=O)C1CCN(C)CC1)C2(C)C | -19.8% (active)
17 | CCN1CCN(Cc2ccc(NC(=O)Nc3nc(-c4cc(OC)c(OC)c(OC)c4)cs3)cc2C(F)(F)F)CC1 | 24.2% (inactive)
18 | Cc1ccc(C(=O)Nc2ccc(CN3CCN(C)CC3)c(C(F)(F)F)c2)cc1C#Cc1cnc2cccnn12 | -99.1% (active)
19 | CN1[C@@H]2CC[C@H]1/C(=C\c1ccccc1)C1=C2[C@@H](c2ccccc2)C(C#N)=C(N)O1 | 80.4% (inactive)
20 | COC(=O)[C@]12CC[C@@H](C)[C@H](C)[C@@H]1C1=CC[C@@H]3[C@@]4(C)C[C@@H](OC(=O)/C=C/c5ccccc5)[C@H](O)[C@@](C)(CO)[C@@H]4[C@H](O)C[C@@]3(C)[C@]1(C)CC2 | 44.1% (inactive)

Row | Compound | growth
21 | CCN1CCN(Cc2ccc(Cc3ncc(F)c(-c4cc(F)c5nc(C)n(C(C)C)c5c4)n3)nc2)CC1 | 21.2% (inactive)
22 | Cc1cc2c3c(cccc3c1)C(=O)c1ccccc1-2 | 111% (inactive)
23 | CCCCCC(=O)OCc1ccc(Cl)c(Cl)c1 | 96.5% (inactive)
24 | COc1c(C(NC(=O)c2ccccc2)c2sccc2C)cc(Cl)c2cccnc12 (stereo not given) | 88.4% (inactive)
25 | Cc1cnc(Nc2ccc(OCCN3CCCC3)cc2)nc1Nc1cccc(S(=O)(=O)NC(C)(C)C)c1 | -97.9% (active)
26 | CS(=O)(=O)N1CCN(Cc2cc3nc(-c4cccc5[nH]ncc45)nc(N4CCOCC4)c3s2)CC1 | -25.6% (active)
27 | Nc1nc(N)c2cc(CNc3ccc(C(=O)NC(CC(=O)O)C(=O)O)cc3)ccc2n1 (stereo not given) | 52.8% (inactive)
28 | CC(C)(C)c1nc(-c2cccc(NS(=O)(=O)c3c(F)cccc3F)c2F)c(-c2ccnc(N)n2)s1 | 107% (inactive)
29 | C[C@@H](NC(=O)c1ncnc(N)c1Cl)c1ncc(C(=O)Nc2cc(C(F)(F)F)c(Cl)cn2)s1 | 103% (inactive)
30 | O=C(Cc1ccc(/C=C/C(=O)c2ncc[nH]2)cc1)Nc1ccc(S(F)(F)(F)(F)F)cc1 | 72.8% (inactive)
31 | CC1=CC2c3oc(-c4ccccc4)c(C(=O)c4ccccc4)c3CNC2C=C1 (stereo not given) | 79.7% (inactive)
32 | COc1ccc(-c2ccc3ncc4c(c3c2)n(-c2ccc(N3CCNCC3)c(C(F)(F)F)c2)c(=O)n4C)cn1 | -95.1% (active)
33 | CC(C)(C)c1ccc(Cn2cc(CSc3nc4ccccc4s3)nn2)cc1 | 94% (inactive)
34 | CNc1ncc2cc(-c3cc(NC(=O)NCCC(C)(C)C)c(F)cc3C)c(C)nc2n1 | -16.9% (active)
35 | Cc1c(NC(=O)OC[C@@H]2COCCN2)cn2ncnc(Nc3ccc4c(cnn4Cc4cccc(F)c4)c3)c12 | -70.7% (active)
36 | CNC(=O)c1c(C)oc2cc(Oc3ncnc4cc(OC)c(OC)cc34)ccc12 | 58.2% (inactive)
37 | COc1cc2ncnc(Nc3ccc(F)c(Cl)c3)c2cc1NC(=O)/C=C/CN1CCCCC1 | -97.8% (active)
38 | CN(C)C/C=C/C(=O)Nc1cc2c(Nc3ccc(F)c(Cl)c3)ncnc2cc1O[C@H]1CCOC1 | -1.97% (active)
39 | N#CC[C@H](C1CCCC1)n1cc(-c2ncnc3[nH]ccc23)cn1 | 33.8% (inactive)
40 | C#Cc1cccc(Nc2ncnc3cc4c(cc23)OCCOCCOCCO4)c1 | 57.7% (inactive)
